Structures are written as SMILES. Out of some 16,000 compounds screened, about 5,700 (36%) were called active. Another 24% or so got no clear call; they are omitted. The list shows a part of the results. Values without a mark were called inactive. Calls follow the shape of the dose curve; as a rule, active = well fitted curve in the direction sought with a large enough effect; inconclusive = small, poorly fitted or top-dose-only effect, or effect the other way; inactive = no such curve, though single readings can be large or run the other way.
% is scaled to controls: 0 for no effect and ±100 for the full control effect.

For this experiment, the target named is Cytochrome P450 1A2 (Homo sapiens) (UniProt P05177). The experiment is described as follows: Cytochrome panel assay with activity outcomes. The settings on record: recombinant CYP, pro-luciferin dealkylation, luminescence, p450-cyp1a2; series mostly up to 57.1 µM; activity, negative = inhibition: at the top concentration.
Sequence of Cytochrome P450 1A2 (Homo sapiens) (P05177 whole entry, looked up): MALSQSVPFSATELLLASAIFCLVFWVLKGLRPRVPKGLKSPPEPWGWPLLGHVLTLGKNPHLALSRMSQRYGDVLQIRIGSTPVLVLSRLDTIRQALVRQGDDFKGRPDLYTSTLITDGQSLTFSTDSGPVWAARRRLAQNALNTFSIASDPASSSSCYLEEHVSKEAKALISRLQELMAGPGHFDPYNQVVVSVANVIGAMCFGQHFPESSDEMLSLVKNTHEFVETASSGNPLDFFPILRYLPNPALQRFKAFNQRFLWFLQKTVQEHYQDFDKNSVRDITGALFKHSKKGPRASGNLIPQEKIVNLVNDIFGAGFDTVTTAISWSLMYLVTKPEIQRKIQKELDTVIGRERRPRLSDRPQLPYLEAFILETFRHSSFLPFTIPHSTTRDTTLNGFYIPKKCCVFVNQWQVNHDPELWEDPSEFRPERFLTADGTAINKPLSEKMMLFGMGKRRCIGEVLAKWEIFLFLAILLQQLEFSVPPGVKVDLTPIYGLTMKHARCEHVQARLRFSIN
By AC50 is commonly meant the concentration at which the activity in the assay is half-maximal. In the case of `O=C1/C(=C\c2ccc(Br)o2)SC(=Nc2ccccc2)N1c1ccccc1`, the AC50 was 0.126 µM (active).
Regarding `C[C@@]12CCC(=O)C=C1CC[C@@H]1[C@@H]2[C@H](O)C[C@]2(C)[C@@H]1CC[C@]2(O)C(=O)COC(=O)CCC(=O)O`, the “activity, negative = inhibition” value is 1.05%.
Still for that read-out and setting: with `O=C(CNS(=O)(=O)c1ccc(Br)s1)N1CCC(N2CCCCC2)CC1` the figure was -3.52%.
Consider `CS(=O)(=O)N1CCC2(CCCN(C(=O)Nc3cccc(C#N)c3)C2)CC1`, for which the “activity, negative = inhibition” value was 4.7%.
`COC(=O)[C@@]1(Cc2ccc(OC)cc2)[C@H]2c3cc(C(=O)N4CCCC4)n(Cc4cc(F)cc5c4OCOC5)c3C[C@H]2CN1C(=O)c1ccccc1`: the “activity, negative = inhibition” value is -16.7%.
`C[C@@H](N)[C@@H](C)Cc1ccccc1`: the activity, negative = inhibition is -20% [at 11.4 µM].
Take `CC[C@@H](C)[C@H]1O[C@]2(CC[C@@H]1C)C[C@@H]1C[C@H](C/C=C(/C)[C@H](O[C@@H]3C[C@H](OC)[C@H](O[C@@H]4C[C@H](OC)[C@@H](O)[C@H](C)O4)[C@H](C)O3)[C@@H](C)/C=C\C=C3CO[C@@H]4[C@H](O)C(C)=C[C@@H](C(=O)O1)[C@]34O)O2` (tested in a mixture with another compound): the “activity, negative = inhibition” value was -15.8%.
For `COc1ccc(C(=O)N2CCC3(CCCN(Cc4ccncc4)C3)CC2)cc1`, the “activity, negative = inhibition” value is -27.8%.
As for `COc1ccc(COC(=O)N/N=C2/C[C@@H](O)[C@@H](O)[C@@H]3[C@@H]4C(=O)N([C@@H](C)c5ccccc5)C(=O)[C@H]4CC[C@@H]23)cc1`, the activity, negative = inhibition is -1.59% [at 11.4 µM].
On to `CCCC(=O)Nc1cccc(Oc2nc(C)cc(C)c2C#N)c1`, for which the AC50 is 5.01 µM (active).
Regarding `CSc1cccc(NC(=O)Nc2ccc(Cl)cc2)c1`, the AC50 is 5.01 µM (active).
For `O=C(CSc1ccc(Cl)cc1)Nc1ccc(N2CCN(C(=O)c3ccc(Cl)cc3)CC2)cc1`, the “activity, negative = inhibition” value was -13.4%.
With `CS(=O)(=O)N1CCC[C@@]2(CCN(c3ccncc3)C2)C1`, the “activity, negative = inhibition” value was -0.751%.
Turning to `O=C(NN=C1C2CC3CC(C2)CC1C3)c1ccncc1`, the “activity, negative = inhibition” value is -17.6%.
In the case of `CCN1CCN(C(=S)c2ccc(Br)cc2)CC1`, the half-maximal activity concentration (AC50) is 15.8 µM (active).
Same read-out and setting: with `O=C(Nc1ccc(Nc2ccc3c(c2)C(=O)c2ccccc2C3=O)c2c1C(=O)c1ccccc1C2=O)c1ccccc1` the figure was 1.58 µM (active); with `Cc1nc2cnc(N(C)C)nc2n(Cc2ccc(F)cc2)c1=O`, 2 µM (active); with `c1ccc(-c2nnc(SCc3nc4ccccc4[nH]3)n2Cc2ccco2)cc1`, 14.1 µM (active).
Turning to `COc1ccccc1NC(=S)NCCc1ccccc1`, the AC50 is 12.6 µM (active).
`O=C1[C@H]2CCn3c(=O)n(-c4ccccc4)c(=O)n3[C@H]2[C@H](O)[C@H]2O[C@@H]12`: the activity, negative = inhibition was -2.61% [at 11.4 µM].
Turning to `CCOC(=O)CCN1C(=O)[C@H]2[C@@H]3[C@H](O)C=CC(=O)[C@H]3CC[C@H]2C1=O`, the activity, negative = inhibition was -6.05% [at 11.4 µM].
Take `CCC(C)N1C(=O)C2C(C(=O)Nc3cccc(OC)c3)C3C=CC2(O3)C1C(=O)NC1CCCCC1C` (stereo unspecified): the AC50 entry is “inactive”.
In the case of `CCS(=O)(=O)N1CCC(C(=O)NCCCN2CCCC2)CC1`, the “activity, negative = inhibition” value was 15%.
For `Cc1ccc(C(=O)Nc2ccc(Cc3ccncc3)cc2)cc1[N+](=O)[O-]`, the AC50 is 0.282 µM (active).
Regarding `CS(=O)(=O)N(CC(=O)Nc1cccc(F)c1)c1cccc([N+](=O)[O-])c1`, the “activity, negative = inhibition” value is -3.74%.
Take `CC(=O)N1CCC2(CCCN(c3ccccc3)C2)CC1`: the “activity, negative = inhibition” value is 4.6%.
The same measure, in the same setting: with `Cn1c(=O)n2n(c1=O)[C@H]1[C@H](O)[C@H]3O[C@H]3C(=O)[C@H]1CC2` the figure was -12.9% [at 11.4 µM]; with `CS(=O)(=O)N1CCC[C@@]2(CCN(Cc3nccs3)C2)C1`, 3.08%.
As to `S=c1nc(-c2ccccc2)oc2c1CCCC2`, the AC50 is 0.562 µM (active).
Regarding `CCNC(=S)N1CC(C)OC(C)C1` (stereo unspecified), the “activity, negative = inhibition” value was -21.6%.
Take `Cc1noc(C)c1-c1nccc(N2CCN(C)CC2)n1`: the AC50 is 2 µM (active).
For `Cc1ccccc1/C=C1\OC(=O)c2ccccc21`, the AC50 was 1.26 µM (active).
As to `Cc1cc(C(=O)OCC(=O)NCCC(C)C)c2ccccc2n1`, the AC50 is 4.47 µM (active).
Turning to `Cn1c(=S)c2[nH]c(SCCN3CCCC3)nc2n(C)c1=O`, the activity, negative = inhibition is -29.7% [at 2.29 µM].
As to `COc1cc(/C=N/NC(=O)c2cccnc2)ccc1OC(=O)c1ccco1`, the AC50 is 12.6 µM (active).
On to `C=CCn1c(SCC(=O)N2CCc3ccccc3C2)nc2ccccc2c1=O`, for which the AC50 was 8.91 µM (active).
Regarding `COc1ccccc1-c1nc(Nc2ccncc2)c2ccccc2n1`, the concentration at half-maximal activity (AC50) was 0.316 µM (active).
`COc1ccc(S(=O)(=O)N2CCC(C(=O)NCC3CCCO3)CC2)cc1C` (stereo unspecified): the “activity, negative = inhibition” value was 11.5%.
For `O=c1c2ccccc2nc(-c2ccc(Br)cc2)n1Cc1ccccc1`, the AC50 is 10 µM (active).
Turning to `CS(=O)(=O)Nc1cccc(-c2cncnc2Nc2ccccc2)c1`, the AC50 was 5.01 µM (active).
Turning to `c1ccc2c(Nc3ccncc3)nc(-c3ccc4c(c3)OCO4)nc2c1`, the AC50 is 1.26 µM (active).
As to `CCCS(=O)(=O)N1CCCC(C(=O)NCCCN2CCN(c3ccc(F)cc3)CC2)C1` (stereo unspecified), the “activity, negative = inhibition” value is -21.1%.
For `O=C(CSc1nnc(SCc2cccc3ccccc23)s1)c1ccc2c(c1)OCO2`, the AC50 was 2.24 µM (active).
On to `COc1ccc(/C=C2\OC(=O)c3c(OC)cccc32)cc1OC`, for which the AC50 is 3.16 µM (active).
Same read-out and setting: next, `CCOC(=O)c1sc2nc(CC(=O)OC)nc(NCc3ccc(F)cc3)c2c1C`: 14.1 µM (active); `Clc1ccccc1-c1nccc(NCCN2CCOCC2)n1`: 2 µM (active).

These data come from PubChem BioAssay AID1851 (National Center for Advancing Translational Sciences (NCATS), 2009).
